Results published in PubChem BioAssay AID463173 (ICCB-Longwood Screening Facility, Harvard Medical School, 2010).
Out of some 52,000 compounds screened, about 1,700 (3.3%) were called active. This is one part of a sample in which actives are shown more often than they occur. Values without a mark were called inactive. No stated cut-off is given here; in the data, active means survival mostly below about 52% (no sharp cut-off); inactive means mostly above about 56%.

test system: Wild type; assay: growth inhibition of S. aureus wild type versus tarO mutant, primary screen, teichoic acid synthesis inhibitors, RN4220, OD600 (AID 463173); details: S. aureus RN4220 wild type/DeltatarO growth, OD600, 18 h, active compounds read low, screened at 18.75 µg/mL (by protocol)

Compound | survival
O=c1c2ccccc2nc(N2CCN(c3cccc(Cl)c3)CC2)n1-c1ccccc1 | 81%
Cc1cc(Cl)ccc1NS(=O)(=O)c1c(C(=O)N2CCC(C)CC2)c(C)n(C)c1C | 14% (active)
CC(=O)c1ccc(NC(=O)c2cccc(NC(=O)N3CCSc4ncccc43)c2)cc1 | 55%
c1cc2c(cc1CNC1CCCC1)OCO2 | 104%
O=C(CSCc1cc(=O)c2ccccc2[nH]1)Nc1cccc(C(F)(F)F)c1 | 124%
Cc1ccc2nc(-c3ccccn3)c(Nc3ccc(F)cc3)n2c1 | 16% (active)
CC(C)c1ccc(NC(=O)CN2C(=O)COc3ccc(S(=O)(=O)N4CCCCCC4)cc32)cc1 | 109%
Cc1ccc(NS(=O)(=O)c2ccc3[nH]c4c(c3c2)CCCCC4)cc1 | 84%
Cc1cc(C)n2nc(SCC(=O)Nc3cccc(C(F)(F)F)c3)nc2n1 | 56%
Cc1ccc(N2CCN(S(=O)(=O)c3ccc4oc(=O)c5ncn(C)c5c4c3)CC2)c(C)c1 | 121%
CCN1CCN(CCCNC(=O)Cn2c(-c3cccs3)cc3cc(F)ccc32)CC1 | 126%
CCN(C(=O)C1CCC(CNS(=O)(=O)c2cccc3nsnc23)CC1)c1cccc(C)c1 (centres undefined) | 86%
Cc1ccc(-c2cc3ncc(C(=O)c4cc([N+](=O)[O-])ccc4O)cn3n2)cc1 | 15% (active)
Cc1oc2ncn(CC(C)C)c(=O)c2c1C(=O)NCCCN1CCCCC1 | 73%
CCc1cnc2c(c1SCCC(C)C)c(=O)n(C)c(=O)n2C | 79%
CCc1ccc(NC(=O)[C@H](CSCc2ccccc2)N2Cc3ccccc3C2=O)cc1 | 79%
C=Cc1ccc(CN2C(=O)N(c3ccc(C)c(C)c3)S(=O)(=O)c3ccccc32)cc1 | 71%
COc1ccc(Cn2c(CNS(=O)(=O)c3ccc(Cl)s3)nc3cccnc32)cc1 | 78%
COc1ccc(Nc2cc(C(=O)NCc3ccccc3OC)c3ccccc3n2)cc1 | -6% (active)
CCCn1c(N2CCN(CC(=O)Nc3ccc(Cl)cc3)CC2)nc2ccccc21 | 118%

Compound | survival
CCCCOc1ccc(CNC(=O)c2cnc3sc(N4CCCCCC4)nn3c2=O)cc1 | 91%
Cc1cn(C)c(CC(=O)NCc2cccc(Cl)c2)c1C(=O)O | -3% (active)
CCC1Oc2ccccc2N(CC(=O)NCc2ccccc2)C1=O (centres undefined) | -3% (active)
COc1ccccc1CN1C(=O)C(=O)c2cccc(C)c21 | 107%
COc1cccc(CNC(=O)CCS(=O)(=O)c2ccc3c(c2)CC(C)N3C(=O)C2CC2)c1 (centres undefined) | -3% (active)
Cc1ccc(C)c(Cn2c3ccccc3c3cnn(CC(=O)NCCC4=CCCCC4)c(=O)c32)c1 | 82%
COC(=O)CSc1ncc2c(n1)-c1ccccc1N(Cc1cccc(F)c1)S2(=O)=O | 70%
CCCCn1c(SCC(=O)NCc2ccc(C)cc2)nc2c(sc3ccccc32)c1=O | 69%
CC(C)CCOc1ccc(C(=O)Nc2sc3c(c2C#N)CCCCC3)cc1 | 135%
CC(C)CSc1nnc(-c2ccccc2)c(-c2ccccc2)n1 | -4% (active)
COc1ccc(C(=O)/C=C/c2cn(CC(O)CN3CCCCCC3)c3ccccc23)cc1OC (centres undefined) | 96%
CCc1ccc(NC(=O)CC(NCc2cccnc2)C(=O)O)cc1 (centres undefined) | 74%
CCOC(=O)c1cnc2c(C)c(Cl)ccc2c1Nc1ccc(C)cc1C | 140%
Cc1ccc(C(=O)CSc2nc(-c3ccccc3)nc3c2CCCC3)cc1 | 55%
CN1CCN(C(=O)C(=O)Nc2c3c(nn2-c2ccc(Cl)cc2)CSC3)CC1 | 71%
CCCCOc1ccc(C2(C(=O)O)CCCC2)cc1 | 105%
Cc1cc(C)cc(OC(=O)c2cc(-c3ccc(Cl)cc3)on2)c1 | 87%
O=C(CCSCc1ccccc1Cl)NCc1ccc(F)cc1Cl | 0% (active)
Cc1cccc(CS(=O)(=O)c2ncc(Cl)c(C(=O)NCc3ccccc3)n2)c1 | 27%
COCCNC(=O)CCCn1c(SCC(=O)Nc2cccc(C)c2)nc2c(sc3ccccc32)c1=O | 86%

Compound | survival
CS(=O)(=O)n1c(=O)sc2ccccc21 | 121%
CCOC(=O)c1cnc(N2CCN(c3ccc(C)cc3C)CC2)c2ccccc12 | 112%
COc1ccc(-c2noc(CSc3nnc(Cc4ccccc4)n3-c3cccc(C)c3)n2)cc1 | 67%
CC(CCc1ccccc1)NC(=O)CSc1n[nH]c(-c2ccc(F)cc2)n1 (centres undefined) | 134%
Cc1ccc(Cn2c(CNC(=O)CCc3ccccc3)nc3cccnc32)cc1 | 99%
CNC(=O)C(=O)NCC(c1ccc2c(c1)OCO2)N1CCOCC1 (centres undefined) | 113%
Cc1ccnc(NC(=O)c2c(C)oc3ncn(CC(C)C)c(=O)c23)c1 | 69%
O=c1c(=O)n(-c2ccccc2)ccn1Cc1cccc(C(F)(F)F)c1 | 108%
Cc1cc(C)c(S(=O)(=O)N2CCN(Cc3ccc4c(c3)OCO4)CC2)cc1C | 9% (active)
O=C(CSc1ncc2c(n1)-c1ccccc1N(Cc1ccccc1)S2(=O)=O)Nc1ccccc1 | -6% (active)
O=C(CSC1=Nc2ccccc2N=C(c2ccc(F)cc2)C1)NCc1ccc(F)cc1 | 83%
O=C1CC(c2nnc(Cc3cccc(Cl)c3)o2)CN1c1ccccc1 (centres undefined) | 113%
Cc1cc(C)cc(OCc2cc(=O)n3c(-c4ccccc4)csc3n2)c1 | 88%
COc1cc(OC)c(NC(=O)c2cnn(-c3ccccc3)c2-n2cccc2)cc1Cl | 80%
COc1ccc(OC)c(S(=O)(=O)Nc2cc3c(C(C)=O)c(C)oc3c3ccccc23)c1 | 69%
Cc1ccccc1CNC(=O)C1CCN(c2nn3cc(-c4ccc(F)cc4)nc3s2)CC1 | 66%
COc1ccc(C)cc1NC(=O)NCc1cccn1Cc1ccccc1 | 98%
Cc1ccc(-c2nc(N3CCN(c4ccccc4Cl)CC3)c3ccccc3n2)cc1 | 62%
Cc1cccn2c(=O)cc(COc3ccc(NC(=O)c4cccc(F)c4)cc3)nc12 | -1% (active)
